System: Vero E6 infected with SARS-CoV-2
Test: inhibition of SARS-CoV-2 cytopathic effect; higher = more antiviral protection, active = above 15
Settings: 48 h

Measured: inhibition of SARS-CoV-2 cytopathic effect

C[C@H](O)[C@H](O)[C@H]1CNc2nc(N)[nH]c(=O)c2N1 [sapropterin]
inactive: 1 nM -2.03% | 8.33 nM 2.62% | 100 nM 1% | 833.33 nM 0.55% | 10000 nM -1.44%

N#Cc1ccc(N2CCN(C(=O)COc3ccc4[nH]cc(CCN)c4c3)CC2)cc1 [donitriptan]
inactive: 1 nM -0.48% | 8.33 nM -0.51% | 100 nM 0.51% | 833.33 nM -0.87% | 10000 nM 1.77%

C[n+]1ccc(C(=O)NCc2ccccc2)cc1 [enisamium-iodide]
inactive: 1 nM -0.64% | 8.33 nM 7.37% | 100 nM -0.6% | 833.33 nM 4.79% | 10000 nM 0.11%

C[C@]12CCC(=O)C=C1CC[C@@H]1[C@@H]2CC[C@@]2(C)[C@H]1CC[C@]2(O)C(=O)CO [cortodoxone]
inactive: 1 nM -0.53% | 8.33 nM -0.71% | 100 nM 1.21% | 833.33 nM 0.07% | 10000 nM -1.41%

C=CC(N)CCC(=O)O (stereo not given) [vigabatrin]
inactive: 1 nM -9.39% | 8.33 nM -9.03% | 100 nM -9.5% | 833.33 nM -11% | 10000 nM -9.82%

C=C[C@@](C)(/C=C/c1ccc(O)cc1)CCC=C(C)C [bakuchiol]
inactive: 1 nM 1.64% | 8.33 nM 2.39% | 100 nM 0.23% | 833.33 nM 0.59% | 10000 nM 0.79%

O=C(Nc1nc2ccc(NC(=O)C34CC5CC(CC(C5)C3)C4)cc2s1)c1ccccc1
inactive: 1 nM 1.55% | 8.33 nM 3.1% | 100 nM 0.95% | 833.33 nM 2.14% | 10000 nM -6.77%

C[C@@H](Oc1ccc2[nH]nc(/C=C/c3cnn(CCO)c3)c2c1)c1c(Cl)cncc1Cl
inactive: 1 nM -0.14% | 8.33 nM -0.97% | 100 nM -1.04% | 833.33 nM -13.8% | 10000 nM -14.7%

C[N+](C)(C)CCCCCCCCCC[N+](C)(C)C [decamethonium]
inactive: 1 nM -3.35% | 8.33 nM -4.24% | 100 nM -5.16% | 833.33 nM -3.23% | 10000 nM -1.94%

Cc1ncc(CO)c(C=O)c1O [pyridoxal]
inactive: 1 nM 4.33% | 8.33 nM 2.21% | 100 nM 0.26% | 833.33 nM -1.64% | 10000 nM 1.19%

CCOc1cc(C(=O)Nc2ccc(Cl)c(-c3nc4ccccc4[nH]3)c2)cc(OCC)c1OCC
inactive: 1 nM 2.95% | 8.33 nM 2.03% | 100 nM 0.45% | 833.33 nM -3.49% | 10000 nM 4.29%

CCOC(=O)C1=CCCC[C@H]1S(=O)(=O)Nc1ccc(F)cc1Cl [resatorvid]
inactive: 1 nM 1.61% | 8.33 nM 1.54% | 100 nM 3.21% | 833.33 nM 0.29% | 10000 nM -0.49%

CCCCc1nc(Cl)c(C(=O)O)n1Cc1ccc(-c2ccccc2-c2nn[nH]n2)cc1 [carboxylosartan]
inactive: 1 nM 1.07% | 8.33 nM 1.82% | 100 nM 1.92% | 833.33 nM 0.51% | 10000 nM 0.68%

Cc1ccc(C(=O)Nc2ccc(CN3CCN(C)CC3)c(C(F)(F)F)c2)cc1C#Cc1cnc2cccnn12 [ponatinib]
inactive: 1 nM 0.65% | 8.33 nM 1.8% | 100 nM 5.2% | 833.33 nM 1.27% | 10000 nM -10.9%

CC[C@H](NC(=O)c1c(C)c(-c2ccccc2)nc2ccccc12)c1ccccc1
inactive: 1 nM 1.87% | 8.33 nM 4.53% | 100 nM 5.18% | 833.33 nM 3.05% | 10000 nM -2.21%

Cc1sc2c(c1C)C(c1ccc(Cl)cc1)=N[C@@H](CC(=O)Nc1ccc(OCCOCCOCCOCCNc3cccc4c3C(=O)N(C3CCC(=O)NC3=O)C4=O)cc1)c1nnc(C)n1-2 (stereo not given in full)
inactive: 1 nM -0.01% | 8.33 nM -1.32% | 100 nM -2.57% | 833.33 nM 1.39% | 10000 nM -3.1%

COc1ccc(C2CNC(=O)C2)cc1OC1CCCC1 (stereo not given) [rolipram]
inactive: 1 nM 0.987% | 8.33 nM 0.267% | 100 nM -1.59% | 833.33 nM -0.223% | 10000 nM -5.08%

N[C@@H](CSC(c1ccccc1)(c1ccccc1)c1ccccc1)C(=O)O [S-trityl-L-cysteine]
inactive: 1 nM -0.89% | 8.33 nM -0.64% | 100 nM -2.17% | 833.33 nM -0.68% | 10000 nM -1.72%

Reference: the supplement of paper PMC13380429
